According to PubChem BioAssay (NCATS):
Inconclusive results are not listed. Entries that show only a call come without a potency. Calls of active or inactive are those of the source. Unless noted, the call rests on the fitted dose curve; in most records, active means well fitted curve in the direction sought with a large enough effect; inconclusive means small, poorly fitted or top-dose-only effect, or another doubt; inactive means no such curve, though single readings can be large; an effect the other way counts as inactive or inconclusive.

Columns and labels:
[1] = KB-8-5-11 P-gp reporter qHTS against the NCATS DSHEA and TCM libraries (AID 1919977)
Summary of the method: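 KB-8-5-11, 500 cells/well, DMEM/10% FBS without colchicine; 4 h attach; cpd titrations, 72 h, 37C/5% CO2; CellTiter-Glo, 30 min RT, luminescence.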

[2] = Quantitative High-Throughput drug screen in 47 multiple myeloma cell lines against the NCATS MIPE library collection: XG1_PLB cell viability assay (AID 1919866); further: nearly all actives have a fitted effect of over 35% in size; further: potency means the concentration at half of the fitted maximal effect
Summary of the method: (§1)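 Plated at 500 cells per well, myeloma lines received MIPE 4.0 compounds by pin tool. Following 48 h culture at 37 °C, CellTiter-Glo luminescence gave viability relative to DMSO and media-only controls.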

[3] = Quantitative High-Throughput drug screen in 47 multiple myeloma cell lines against the NCATS MIPE library collection: VP6_DJ cell viability assay (AID 1919867); further: nearly all actives have a fitted effect of over 40% in size
Summary of the method: as §1

[4] = Quantitative High-Throughput drug screen in 47 multiple myeloma cell lines against the NCATS MIPE library collection: OPM2_DSMZ cell viability assay (AID 1919872); further: nearly all actives have a fitted effect of over 30% in size
Summary of the method: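 Myeloma cells (500 per well) were exposed to MIPE 4.0 compounds by pin transfer and incubated 48 hours at 37C, 5% CO2. Viability was read as ATP by CellTiter-Glo luminescence, normalised to DMSO (100%) and media-only (0%) wells.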

[5] = qHTS drug screen for cell cycle checkpoint inhibitors in PARPi-resistant BRCA-mutant ovarian cancer cell lines. (AID 1963452; calls by dose curve); details: PEO1/OlaR viability, CellTiter-Glo luminescence, 96 h, stronger effect = lower value
Summary of the method: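 PEO1, PEO4 and PEO1/OlaR ovarian cancer cells, 600 per well, exposed 96 h at 37C to a dilution series. Viability read by CellTiter-Glo luminescence, normalized to DMSO and empty wells; activity summarized as Z-AUC.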

[6] = qHTS for identification of novel therapeutic agents for treatment of microphthalmiaassociated transcription factor (MiT) renal cell carcinoma (RCC) (AID 1963991); details: CellTiter-Glo, 48 h, stronger effect = lower value
Summary of the method: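 Three TFE3-fusion RCC cell lines (UOK109, UOK124, UOK145), 500 cells/well, were exposed to the 1912-compound MIPE 4.0 library for 48 hours at 37 C. Viability was read by CellTiter-Glo luminescence, normalised to DMSO (100%) and empty wells (0%), with 11-concentration curve fits.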

[7] = qHTS profiling for inhibitors of Plasmodium falciparum proliferation (AID 504749); further: nearly all actives have a fitted effect of over 60% in size; details: P. falciparum in erythrocytes, SYBR Green DNA, 72 h, at 28.7 µM (top of the series)
Summary of the method: (§2)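 Three-day growth assay of blood-stage parasites in erythrocytes (0.3% parasitemia, 2.5% hematocrit) at 37 C, 5% CO2, quantified by SYBR Green DNA staining after overnight detergent lysis.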

3D7 = assay: as above; details: P. falciparum in erythrocytes, SYBR Green DNA, 72 h; series mostly up to 28.7 µM
Summary of the method: as §2

7G8 = assay: as above; details: P. falciparum in erythrocytes, SYBR Green DNA, 72 h; series mostly up to 28.7 µM
Summary of the method: as §2

[8] = Quantitative High-Throughput drug screen in 47 multiple myeloma cell lines against the NCATS MIPE library collection: PE2_PLB cell viability assay (AID 1919869); further: nearly all actives have a fitted effect of over 35% in size
Summary of the method: as §1

[9] = Quantitative High-Throughput drug screen in 47 multiple myeloma cell lines against the NCATS MIPE library collection: RPMI8226_ATCC cell viability assay (AID 1919871); further: nearly all actives have a fitted effect of over 30% in size
Summary of the method: as §1

[10] = Quantitative High-Throughput drug screen in 47 multiple myeloma cell lines against the NCATS MIPE library collection: KMS11_JCRBsus cell viability assay (AID 1919873); further: nearly all actives have a fitted effect of over 50% in size
Summary of the method: as §1

[11] = Quantitative High-Throughput drug screen in 47 multiple myeloma cell lines against the NCATS MIPE library collection: KMS28BM_JCRB cell viability assay (AID 1919874); further: nearly all actives have a fitted effect of over 35% in size
Summary of the method: as §1

[12] = Quantitative High-Throughput drug screen in 47 multiple myeloma cell lines against the NCATS MIPE library collection: UTMC2_PLB cell viability assay (AID 1919868); further: nearly all actives have a fitted effect of over 55% in size
Summary of the method: as §1

[13] = Quantitative High-Throughput drug screen in 47 multiple myeloma cell lines against the NCATS MIPE library collection: PCM6_Riken cell viability assay (AID 1919870); further: nearly all actives have a fitted effect of over 30% in size
Summary of the method: as §1

[14] = target: Cytochrome P450 3A4 (Homo sapiens) (UniProt P08684); assay: qHTS for inhibitors of CYP3A4 against the NCATS DSHEA and TCM libraries (AID 1919971);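 further: inhibition lowers luminescence from luciferin made by CYP3A4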
Summary of the method: (§3)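 Luminescent P450-Glo readout. Enzyme plus pro-luciferin substrate in manufacturer buffer (typically 100 mM KPO4); 15 min RT preincubation; 1x NADPH regenerating system, 30-45 min RT in the dark; detection reagent 30 min.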

[15] = target: Cytochrome P450 2D6 (Homo sapiens) (UniProt P10635); assay: qHTS for inhibitors of CYP2D6 against the NCATS DSHEA and TCM libraries (AID 1919972)
Summary of the method: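 Steps: enzyme plus luciferin substrate dispensed; test substances pinned; 15 min RT; 1x NADPH regenerating solution added, 30–45 min RT protected from light; detection reagent, 30 min RT; luminescence measured. Minus-enzyme wells as background.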

[16] = target: Cytochrome P450 2C9 (Homo sapiens) (UniProt P11712); assay: qHTS for inhibitors of CYP2C9 against the NCATS DSHEA and TCM libraries (AID 1919973);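 further: luminogenic pro-luciferin CYP2C9 substrate turned into luciferin with NADPH regeneration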
Summary of the method: as §3

[17] = target: Cytochrome P450 2C19 (Homo sapiens) (UniProt P33261); assay: qHTS for inhibitors of CYP2C19 against the NCATS DSHEA and TCM libraries (AID 1919974);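 further: luminescence from luciferin released by CYP2C19 oxidation of a pro-luciferin substrate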
Summary of the method: as §3

[18] = target: Cytochrome P450 1A2 (Homo sapiens) (UniProt P05177); assay: qHTS for inhibitors of CYPIA2 against the NCATS DSHEA and TCM libraries (AID 1919976);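 further: light from luciferin formed by CYP1A2 from a pro-luciferin substrate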
Summary of the method: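 Human CYP1A2 with its pro-luciferin substrate in supplier buffer (typically 100 mM KPO4) was pre-incubated with compounds 15 min at RT. Reaction was started with 1x NADPH regeneration solution and run 30-45 min at RT in the dark, then luminescence was read after P450-Glo detection reagent (30 min RT).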

[19] = measured here: PEO1 parental Z-AUC
[20] = TFE3-RCC UOK109 viability, measured here: UOK109 Z-AUC
[21] = TFE3-RCC viability, measured here: UOK124 Z-AUC
[22] = TFE3-RCC viability, measured here: UOK145 Z-AUC

Cytochrome P450 2D6 (Homo sapiens), sequence (P10635 whole entry, looked up): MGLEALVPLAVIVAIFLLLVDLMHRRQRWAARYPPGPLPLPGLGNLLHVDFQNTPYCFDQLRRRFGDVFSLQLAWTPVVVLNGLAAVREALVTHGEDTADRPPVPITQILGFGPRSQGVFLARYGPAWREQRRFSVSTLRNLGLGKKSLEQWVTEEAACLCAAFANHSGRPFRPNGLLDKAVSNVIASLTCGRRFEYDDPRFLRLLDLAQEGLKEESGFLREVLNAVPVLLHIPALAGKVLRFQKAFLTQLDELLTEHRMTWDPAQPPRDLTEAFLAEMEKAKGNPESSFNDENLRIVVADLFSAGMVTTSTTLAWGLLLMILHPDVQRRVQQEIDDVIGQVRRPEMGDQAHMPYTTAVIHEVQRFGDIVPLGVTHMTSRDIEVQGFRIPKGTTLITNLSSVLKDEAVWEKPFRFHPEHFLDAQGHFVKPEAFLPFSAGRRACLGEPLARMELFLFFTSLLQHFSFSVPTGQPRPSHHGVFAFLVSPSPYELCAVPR
Cytochrome P450 2C19 (Homo sapiens), sequence (P33261 whole entry, looked up): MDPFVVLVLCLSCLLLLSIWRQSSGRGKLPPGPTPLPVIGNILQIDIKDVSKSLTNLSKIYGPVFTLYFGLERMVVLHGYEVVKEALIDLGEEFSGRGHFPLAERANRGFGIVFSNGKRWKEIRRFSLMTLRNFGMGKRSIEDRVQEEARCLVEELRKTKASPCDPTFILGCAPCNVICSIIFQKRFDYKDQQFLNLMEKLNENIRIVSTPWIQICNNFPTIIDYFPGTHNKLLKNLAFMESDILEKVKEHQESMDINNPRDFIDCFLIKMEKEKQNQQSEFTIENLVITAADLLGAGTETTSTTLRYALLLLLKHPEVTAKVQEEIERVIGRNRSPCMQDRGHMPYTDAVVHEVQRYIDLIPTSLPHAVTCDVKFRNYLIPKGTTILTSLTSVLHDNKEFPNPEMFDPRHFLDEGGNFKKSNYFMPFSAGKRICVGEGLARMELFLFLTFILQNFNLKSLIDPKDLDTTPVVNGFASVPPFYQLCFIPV
Cytochrome P450 2C9 (Homo sapiens), sequence (P11712 whole entry, looked up): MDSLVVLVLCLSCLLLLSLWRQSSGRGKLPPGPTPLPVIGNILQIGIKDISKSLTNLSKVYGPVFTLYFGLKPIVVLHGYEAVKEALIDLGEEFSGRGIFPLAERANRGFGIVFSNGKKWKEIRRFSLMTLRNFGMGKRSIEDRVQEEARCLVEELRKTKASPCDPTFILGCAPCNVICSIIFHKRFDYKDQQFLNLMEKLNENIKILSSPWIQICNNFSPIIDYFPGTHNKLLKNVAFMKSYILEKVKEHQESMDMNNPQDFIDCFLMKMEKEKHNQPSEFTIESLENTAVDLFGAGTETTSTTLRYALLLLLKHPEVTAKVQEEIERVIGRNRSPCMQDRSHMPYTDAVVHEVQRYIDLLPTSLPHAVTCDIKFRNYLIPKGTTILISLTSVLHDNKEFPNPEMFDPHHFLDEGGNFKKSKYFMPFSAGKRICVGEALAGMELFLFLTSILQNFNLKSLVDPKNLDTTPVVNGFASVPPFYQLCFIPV
Cytochrome P450 3A4 (Homo sapiens), sequence (P08684 whole entry, looked up): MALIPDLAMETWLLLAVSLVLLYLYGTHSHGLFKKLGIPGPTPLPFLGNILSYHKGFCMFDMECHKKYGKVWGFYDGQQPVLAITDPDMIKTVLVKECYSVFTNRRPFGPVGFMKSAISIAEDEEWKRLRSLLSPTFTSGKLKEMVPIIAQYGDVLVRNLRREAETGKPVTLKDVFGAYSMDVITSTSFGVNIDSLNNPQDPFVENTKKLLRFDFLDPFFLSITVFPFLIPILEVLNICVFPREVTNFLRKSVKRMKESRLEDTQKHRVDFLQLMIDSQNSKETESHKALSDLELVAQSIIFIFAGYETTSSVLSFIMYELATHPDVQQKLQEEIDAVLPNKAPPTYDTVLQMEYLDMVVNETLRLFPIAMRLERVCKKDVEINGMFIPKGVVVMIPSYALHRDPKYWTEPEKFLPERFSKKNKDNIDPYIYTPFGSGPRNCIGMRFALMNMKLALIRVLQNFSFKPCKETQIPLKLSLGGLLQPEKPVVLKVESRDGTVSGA
Cytochrome P450 1A2 (Homo sapiens), sequence (P05177 whole entry, looked up): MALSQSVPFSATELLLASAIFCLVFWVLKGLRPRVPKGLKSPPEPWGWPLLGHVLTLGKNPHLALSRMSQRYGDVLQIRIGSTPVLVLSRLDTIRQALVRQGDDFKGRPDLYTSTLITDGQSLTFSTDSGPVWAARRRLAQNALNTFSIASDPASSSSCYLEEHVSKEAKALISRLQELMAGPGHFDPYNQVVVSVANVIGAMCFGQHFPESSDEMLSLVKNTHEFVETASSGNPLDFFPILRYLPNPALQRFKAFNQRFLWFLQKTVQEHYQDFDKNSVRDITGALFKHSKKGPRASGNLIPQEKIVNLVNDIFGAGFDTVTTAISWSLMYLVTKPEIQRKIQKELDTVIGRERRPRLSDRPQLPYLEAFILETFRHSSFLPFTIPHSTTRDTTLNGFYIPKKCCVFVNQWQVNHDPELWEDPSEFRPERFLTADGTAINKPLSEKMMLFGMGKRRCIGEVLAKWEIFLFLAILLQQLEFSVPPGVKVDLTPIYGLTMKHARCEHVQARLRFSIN

Nc1ccc(C(=O)O)cc1
outcome [1]: inactive

O=P1(N(CCCl)CCCl)NCCCO1 (stereo unspecified)
Potency [2]: 14.8 µM (active)
Potency [3]: inactive
outcome [4]: inactive
Z-AUC [5]: 1.32 (inactive)
Z-AUC [5, 19]: 1.49
Z-AUC ([5]; measured here: PEO4 Z-AUC): 1.45
z-score [6, 20]: 0.655
z-score [6, 21]: 0.953
z-score [6, 22]: 1.4
activity, negative = inhibition ([7]; parasite line A): 11.3% (inactive)
activity, negative = inhibition ([7]; parasite line B): 6.9% (inactive)
Potency (3D7): inactive
Potency (7G8): inactive

CC(C)C[C@H](CN)CC(=O)O
Potency [2]: inactive
Potency [8]: inactive
Potency [9]: inactive
outcome [4]: inactive
Potency [10]: inactive
outcome [11]: inactive
Z-AUC [5]: 1.17 (inactive)
Z-AUC [5, 19]: 0.458
Z-AUC ([5]; measured here: PEO4 Z-AUC): 0.548
z-score [6, 20]: -0.701
z-score [6, 21]: 0.851
z-score [6, 22]: 0.709

CCCCCCCCCCCCCCCC(=O)O
outcome [1]: inactive

COc1cc(OC)c(OC)cc1C=O
Potency [3]: inactive
Potency [12]: inactive
Potency [8]: inactive
Potency [13]: inactive
outcome [4]: inactive
Potency [10]: inactive
outcome [11]: inactive
z-score [6, 20]: 0.0222
z-score [6, 21]: 0.514
z-score [6, 22]: 0.092

CCCCCCCCCCCCCCCCCC(=O)O
outcome [14]: inactive
outcome [15]: inactive
outcome [16]: inactive
outcome [17]: inactive
outcome [18]: inactive
outcome [1]: inactive

O=C(O)CCCC[C@@H]1SC[C@@H]2NC(=O)N[C@@H]21
outcome [1]: inactive

Cc1ccc(C(C)C)c(O)c1
outcome [1]: inactive

C[C@]12CC[C@@H]3c4ccc(OC(=O)N(CCCl)CCCl)cc4CC[C@H]3[C@@H]1CC[C@@H]2OP(=O)(O)O
Potency [2]: inactive
Potency [8]: inactive
Potency [13]: inactive
Potency [9]: inactive
outcome [4]: inactive
Potency [10]: inactive
outcome [11]: inactive
Z-AUC [5]: 0.291 (inactive)
Z-AUC [5, 19]: 1.75
Z-AUC ([5]; measured here: PEO4 Z-AUC): 1.95

CN1C(=O)COc2c(C(=O)NC3CN4CCC3CC4)cc(Cl)cc21 (stereo unspecified)
Potency [2]: inactive
Potency [3]: inactive
Potency [13]: inactive
Potency [9]: inactive
outcome [4]: inactive
Z-AUC [5]: -0.165 (inactive)
Z-AUC [5, 19]: -0.0882
Z-AUC ([5]; measured here: PEO4 Z-AUC): 0.485
activity, negative = inhibition ([7]; parasite line A): 7.89% (inactive)
activity, negative = inhibition ([7]; parasite line B): 7.46% (inactive)
Potency (3D7): inactive
